The source of these data is PubChem BioAssay.

Several values for one entry are separate records, joined by “and”; a condition that tells them apart may be missing. Identical values can stand only once. Records with an inconclusive call do not appear. Activity calls are given as the source filed them.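 The calls were made as follows, unless noted: active = inhibition above 54%, about 3 SD of non-fluorescent compounds; inactive = the rest.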

Assay [1] can be described thus: yeast TOR pathway RPL19A-GFP modulators, primary screen, cell-based, S. cerevisiae, multiplex flow cytometry (AID 1862; in the data active = percent of DMSO control GFP below about 86%;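 also: lower values mimic rapamycin by blocking the RPL19A rise seen in DMSO cells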). Conditions: S. cerevisiae RPL19A-GFP strain, flow cytometry fluorescence, 3 h; at 10 µM; stronger effect = lower value. (In general: A flow cytometer gives signals particle by particle.)
Assay [2] in a line: modulators of MEP2-GFP levels in yeast, primary screen, S. cerevisiae, multiplex flow cytometry (AID 1867;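 active = GFP response, as percent of the DMSO control, above the screen-wide mean plus 3 SD, about 139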;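 also: median GFP channel fluorescence of barcode-gated MEP2-GFP cells measured by flow cytometry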). Conditions: S. cerevisiae MEP2-GFP strain, 3 h, at 10 µM, stronger effect = higher value, 100% means same as DMSO wells.
Assay [3] can be described thus: modulators of CIT2-GFP expression in yeast, primary screen, S. cerevisiae, GFP fusion, multiplex flow cytometry (AID 1870;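 active = percent response above a set limit, the screen-wide mean plus 3 SD, cut at about 130% in these data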;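 also: barcoded CIT2-GFP strain pooled with four other GFP strains with rapamycin as positive control; median GFP fluorescence per well over plate mean of DMSO wells so 100% = DMSO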). Conditions: 3 h, at 10 µM, stronger effect = higher value.
Assay [4] can be described thus: modulators of LAP4-GFP expression in yeast, primary screen, S. cerevisiae, multiplex flow cytometry (AID 1873;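 active = GFP signal, as percent of the solvent control, above the screen mean plus 3 SD, about 149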). Conditions: 3 h, at 10 µM, stronger effect = higher value.
Assay [5] in a line: modulators of AGP1-GFP expression in yeast TOR pathway, primary screen, cell-based, multiplex flow cytometry, S. cerevisiae (AID 1887;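 active = GFP signal above the screen-wide mean plus 3 SD, that is over about 124.5% of the solvent control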;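 also: AGP1-GFP fusion strain of S. cerevisiae within a five-strain barcoded multiplex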). Conditions: 3 h, at 10 µM, stronger effect = higher value.
Assay [6] in a line: inhibitors of CD8+ T cell-vesicle binding, pilot screen, LFA-1/ICAM-1 modulator project, MLPCN validation set, flow cytometry (AID 2523;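 active = response below a set limit, under 55% cells CD8-positive and vesicle-bound, and CD8 cells' 90th-percentile brightness under 279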;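 as to vesicle binding response: mean PE anti-B7-1 fluorescence of CD8+ cells relative to row control; 100% = QL9-loaded vesicles with DMSO vehicle in the same plate row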). Conditions: 2C mouse CD8+ T cells, at 7 µM, stronger effect = lower value; double positive events: measured here: CD8+/vesicle+ event percentage.
Assay [7] has as its target Integrin beta-1 (Homo sapiens) + Integrin alpha-4 (Homo sapiens) (UniProt P13612+P05556). As to the kind of experiment: inhibition of HUTS-21 binding to VLA-4, pilot screen, VLA-4 allosteric modulator project, U937 cells, HUTS-21 mAb, flow cytometry, validation set (AID 2674;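 active = inhibition above 50%, about 3 SD of the validation set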;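 also: antibody binding induced by the VLA-4 ligand LDV present at three times its Kd; 0% = LDV ligand with antibody and no compound and 100% = antibody without LDV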). Conditions: HUTS-21 LIBS mAb binding, at 6.7 µM, stronger effect = higher value, binding induced by LDV ligand.

Assay [8] in a line: superoxide lowering in aged yeast cells, pilot screen, validation compound set (AID 2706;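 active = superoxide response below 65% of plate, a cut near 3 SD across the whole screen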;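 also: yeast exposed to compound for one week at 30 degrees C before staining; 100% = mean of all compound wells on the same plate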). Conditions: S. cerevisiae aging, superoxide DHE fluorescence; at 10 µM; stronger effect = lower value.
Assay [9] deals with Beta-adrenergic receptor kinase 1 (Homo sapiens) (UniProt P25098). As to the kind of experiment: GRK2 binders displacing RNA aptamer, biochemical, validation, human GRK2, bead flow cytometry (AID 488806;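 active = aptamer binding inhibition above 30%, about 3 SD of noise from non-fluorescent compounds; inactive = inhibition at or below 30%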). Conditions: bead-bound GRK2, FAM-aptamer displacement, at 10 µM, stronger effect = higher value.
For assay [10], the target named is Beta-2 adrenergic receptor (Homo sapiens) (UniProt P07550). As to the kind of experiment: beta2AR agonists driving receptor internalization, pilot screen, cell-based, FAP fluorogen, flow cytometry, validation set (AID 504459;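 active = percent response above 42, roughly 3 SD of non-fluorescent test compounds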;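 also: agonist-driven loss of surface beta2AR via internalization measured by FAP dye flow cytometry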). Conditions: Am2.2-beta2AR cells, FAP surface receptor flow cytometry; at 10 µM; stronger effect = higher value.
For assay [11], the target named is AP-2 complex subunit beta (Homo sapiens) (UniProt P63010). The assay can be described thus: inhibitors of arrestin peptide binding to AP2, pilot screen, biochemical, validation set, GST-AP2 beads, flow cytometry (AID 504541).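 Also: AP2 carries R879A mutation and is captured from E. coli lysate; bead-bound FITC arrestin peptide fluorescence measuring arrestin peptide binding to AP2; 0% = DMSO wells and 100% = excess unlabeled arrestin peptide control.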 Conditions: FITC arrestin peptide, at 10 µM, stronger effect = higher value, AP2 beta2 appendage fragment, R879A mutant.
The nature of assay [12]: yeast V-ATPase proton transport modulators, S. cerevisiae, pHLuorin, HTS validation (AID 504600; in the data active = response above about 15%;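 also: plate controls were DMSO for no effect and reference compound for full effect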). Conditions: S. cerevisiae pHLuorin cytosolic pH, at 10 µM, stronger effect = higher value.
Assay [13] has as its system anti-desmoglein-3 scFv antibody binding to human DSG3. The assay can be described thus: inhibitors of anti-DSG3 scFv binding to DSG3, pilot screen, biochemical, validation compound set, bead-based, flow cytometry (AID 588368;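 active = binding below the plate cutoff, the plate median minus 3 SD, with a reading above zero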;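 also: signal is the median channel fluorescence of bead-bound GFP antibody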). Conditions: Protein G beads, DSG3-Fc, scFv-GFP binding, at 10 µM, stronger effect = lower value.
Assay [14] is described as follows: inhibitors of fungal efflux pumps CDR1, CDR2, MDR1, pilot screen, validation compound set, multiplex, phenotypic (AID 588506;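 active = efflux inhibition above 0.42, the validation set average plus 4 SD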;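 also: Nile Red retained in cells so higher fluorescence means more efflux inhibition; 0 = negative control wells and 1 = enniatin B 25 µM full block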). Conditions: S. cerevisiae pump-expressing triplex, Nile Red efflux flow cytometry; at 10 µM; stronger effect = higher value; the pumps come from Candida albicans.
Assay [15] concerns the target ATP-binding cassette sub-family B member 6 (Homo sapiens) (UniProt Q9NP58). As to the kind of experiment: ABCB6 transporter inhibitors, pilot screen, K562-ABCB6 cells, flow cytometry, validation set (AID 588550;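 active = inhibition above the screen-wide mean plus 3 SD, about 51%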;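 also: 0% = DMSO wells and 100% = benzethonium chloride 70 µM positive control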). Conditions: K562-ABCB6 porphyrin accumulation, 1 h, at 10 µM, stronger effect = higher value.
Assay [16] is described as follows: promoters of myeloid differentiation in arrested cells, primary screen, cell-based, GFP/MAC1 double positive, flow cytometry, validation set (AID 588685;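 active = differentiation response of at least 50%, scaled between solvent and reference control, from cells with both markers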;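 also: compound exposure lasts four days before antibody staining and flow analysis; 0% = DMSO wells and 100% = 5 µM fulvestrant positive control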). Conditions: ER-HoxA9 marrow cells, stronger effect = higher value, normalized: vehicle 0, fulvestrant 100.

Chain of Integrin beta-1 (Homo sapiens) + Integrin alpha-4 (Homo sapiens) (P05556 whole entry, looked up): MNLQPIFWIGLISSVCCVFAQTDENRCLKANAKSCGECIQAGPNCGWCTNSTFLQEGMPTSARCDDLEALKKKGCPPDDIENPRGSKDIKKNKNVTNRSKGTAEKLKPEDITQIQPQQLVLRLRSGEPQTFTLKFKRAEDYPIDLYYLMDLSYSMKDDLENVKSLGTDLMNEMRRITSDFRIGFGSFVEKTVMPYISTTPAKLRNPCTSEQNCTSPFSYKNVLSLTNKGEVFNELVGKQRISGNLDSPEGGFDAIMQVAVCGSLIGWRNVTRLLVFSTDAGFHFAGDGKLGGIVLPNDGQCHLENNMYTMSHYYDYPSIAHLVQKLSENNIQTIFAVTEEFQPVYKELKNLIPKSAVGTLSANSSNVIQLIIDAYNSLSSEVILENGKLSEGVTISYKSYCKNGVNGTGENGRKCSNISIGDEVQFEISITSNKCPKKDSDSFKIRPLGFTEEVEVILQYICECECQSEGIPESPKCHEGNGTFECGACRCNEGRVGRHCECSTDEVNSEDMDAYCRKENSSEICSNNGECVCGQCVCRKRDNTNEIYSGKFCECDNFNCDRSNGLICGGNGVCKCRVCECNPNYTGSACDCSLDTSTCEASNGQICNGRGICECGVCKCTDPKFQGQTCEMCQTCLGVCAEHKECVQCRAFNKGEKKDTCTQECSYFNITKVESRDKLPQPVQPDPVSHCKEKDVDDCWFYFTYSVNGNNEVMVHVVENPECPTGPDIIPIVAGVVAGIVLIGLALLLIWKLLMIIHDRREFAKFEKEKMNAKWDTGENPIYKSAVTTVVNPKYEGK
Chain of Integrin beta-1 (Homo sapiens) + Integrin alpha-4 (Homo sapiens) (P13612 whole entry, looked up): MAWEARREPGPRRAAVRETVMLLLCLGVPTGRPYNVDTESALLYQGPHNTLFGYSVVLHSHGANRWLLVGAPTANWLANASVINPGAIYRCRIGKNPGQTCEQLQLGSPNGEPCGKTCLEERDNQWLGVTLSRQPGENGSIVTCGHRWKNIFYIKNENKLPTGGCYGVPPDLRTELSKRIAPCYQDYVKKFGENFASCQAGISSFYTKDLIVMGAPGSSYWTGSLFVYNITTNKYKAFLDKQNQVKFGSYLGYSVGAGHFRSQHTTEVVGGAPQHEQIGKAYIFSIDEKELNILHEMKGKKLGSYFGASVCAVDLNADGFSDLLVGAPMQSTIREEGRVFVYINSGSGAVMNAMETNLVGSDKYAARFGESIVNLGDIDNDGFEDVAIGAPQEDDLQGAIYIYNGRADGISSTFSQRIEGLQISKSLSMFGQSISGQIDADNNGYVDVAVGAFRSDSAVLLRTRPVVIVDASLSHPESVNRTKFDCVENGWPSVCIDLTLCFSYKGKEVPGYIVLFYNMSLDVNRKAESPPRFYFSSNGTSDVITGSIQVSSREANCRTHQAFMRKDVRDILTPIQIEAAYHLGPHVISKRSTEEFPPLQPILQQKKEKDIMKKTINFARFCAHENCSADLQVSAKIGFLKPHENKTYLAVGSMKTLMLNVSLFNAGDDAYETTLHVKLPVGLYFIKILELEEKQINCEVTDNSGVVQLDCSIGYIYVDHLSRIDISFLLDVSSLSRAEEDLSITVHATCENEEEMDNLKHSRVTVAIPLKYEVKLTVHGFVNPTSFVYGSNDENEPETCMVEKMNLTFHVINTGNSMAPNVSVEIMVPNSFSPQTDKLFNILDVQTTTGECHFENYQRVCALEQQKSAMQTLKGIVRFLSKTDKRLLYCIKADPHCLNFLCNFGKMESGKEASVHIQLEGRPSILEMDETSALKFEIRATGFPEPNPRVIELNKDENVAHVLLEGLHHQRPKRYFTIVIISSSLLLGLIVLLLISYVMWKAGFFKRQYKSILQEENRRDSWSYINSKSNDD
Chain of Beta-adrenergic receptor kinase 1 (Homo sapiens) (P25098 whole entry, looked up): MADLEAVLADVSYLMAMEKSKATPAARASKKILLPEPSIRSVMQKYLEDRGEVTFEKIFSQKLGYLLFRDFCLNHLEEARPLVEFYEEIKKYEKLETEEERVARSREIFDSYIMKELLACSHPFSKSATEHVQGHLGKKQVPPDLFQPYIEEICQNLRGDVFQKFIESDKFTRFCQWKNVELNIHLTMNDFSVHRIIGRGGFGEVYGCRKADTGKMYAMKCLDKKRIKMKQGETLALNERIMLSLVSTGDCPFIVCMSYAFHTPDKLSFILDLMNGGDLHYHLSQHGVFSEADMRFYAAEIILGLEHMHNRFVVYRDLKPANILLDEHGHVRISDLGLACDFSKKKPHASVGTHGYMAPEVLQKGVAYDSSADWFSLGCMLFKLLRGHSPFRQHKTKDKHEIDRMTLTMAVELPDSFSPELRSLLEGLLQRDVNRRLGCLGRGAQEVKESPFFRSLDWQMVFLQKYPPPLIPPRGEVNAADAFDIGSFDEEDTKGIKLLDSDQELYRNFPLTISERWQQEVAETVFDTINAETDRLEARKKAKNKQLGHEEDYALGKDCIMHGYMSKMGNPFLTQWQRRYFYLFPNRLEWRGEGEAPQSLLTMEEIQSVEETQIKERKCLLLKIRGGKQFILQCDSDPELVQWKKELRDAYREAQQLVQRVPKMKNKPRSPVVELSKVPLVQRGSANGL
Chain of ATP-binding cassette sub-family B member 6 (Homo sapiens) (Q9NP58 whole entry, looked up): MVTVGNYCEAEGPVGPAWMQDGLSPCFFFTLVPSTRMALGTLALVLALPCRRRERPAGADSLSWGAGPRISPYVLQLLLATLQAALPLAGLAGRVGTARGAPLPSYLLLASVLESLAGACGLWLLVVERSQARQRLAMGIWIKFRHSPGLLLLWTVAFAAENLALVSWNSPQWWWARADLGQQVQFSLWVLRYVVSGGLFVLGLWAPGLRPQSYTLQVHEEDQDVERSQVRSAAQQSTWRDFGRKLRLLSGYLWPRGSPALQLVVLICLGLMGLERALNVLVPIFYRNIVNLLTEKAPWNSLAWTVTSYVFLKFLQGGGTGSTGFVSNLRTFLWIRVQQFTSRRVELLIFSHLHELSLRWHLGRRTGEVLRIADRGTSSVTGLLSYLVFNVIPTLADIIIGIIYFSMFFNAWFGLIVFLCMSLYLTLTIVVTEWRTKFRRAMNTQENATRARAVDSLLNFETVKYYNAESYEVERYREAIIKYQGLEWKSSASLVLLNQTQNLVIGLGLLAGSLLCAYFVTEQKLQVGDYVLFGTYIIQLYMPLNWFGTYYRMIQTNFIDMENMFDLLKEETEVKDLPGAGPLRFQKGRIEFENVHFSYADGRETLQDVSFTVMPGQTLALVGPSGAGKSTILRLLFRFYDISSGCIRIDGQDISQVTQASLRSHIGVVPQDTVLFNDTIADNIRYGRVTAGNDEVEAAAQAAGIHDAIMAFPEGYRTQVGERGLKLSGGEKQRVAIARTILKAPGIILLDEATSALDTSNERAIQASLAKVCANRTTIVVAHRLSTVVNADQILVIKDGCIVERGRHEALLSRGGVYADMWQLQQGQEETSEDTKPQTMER
Chain of AP-2 complex subunit beta (Homo sapiens) (P63010 whole entry, looked up, the tested form may be a part, one chain of several): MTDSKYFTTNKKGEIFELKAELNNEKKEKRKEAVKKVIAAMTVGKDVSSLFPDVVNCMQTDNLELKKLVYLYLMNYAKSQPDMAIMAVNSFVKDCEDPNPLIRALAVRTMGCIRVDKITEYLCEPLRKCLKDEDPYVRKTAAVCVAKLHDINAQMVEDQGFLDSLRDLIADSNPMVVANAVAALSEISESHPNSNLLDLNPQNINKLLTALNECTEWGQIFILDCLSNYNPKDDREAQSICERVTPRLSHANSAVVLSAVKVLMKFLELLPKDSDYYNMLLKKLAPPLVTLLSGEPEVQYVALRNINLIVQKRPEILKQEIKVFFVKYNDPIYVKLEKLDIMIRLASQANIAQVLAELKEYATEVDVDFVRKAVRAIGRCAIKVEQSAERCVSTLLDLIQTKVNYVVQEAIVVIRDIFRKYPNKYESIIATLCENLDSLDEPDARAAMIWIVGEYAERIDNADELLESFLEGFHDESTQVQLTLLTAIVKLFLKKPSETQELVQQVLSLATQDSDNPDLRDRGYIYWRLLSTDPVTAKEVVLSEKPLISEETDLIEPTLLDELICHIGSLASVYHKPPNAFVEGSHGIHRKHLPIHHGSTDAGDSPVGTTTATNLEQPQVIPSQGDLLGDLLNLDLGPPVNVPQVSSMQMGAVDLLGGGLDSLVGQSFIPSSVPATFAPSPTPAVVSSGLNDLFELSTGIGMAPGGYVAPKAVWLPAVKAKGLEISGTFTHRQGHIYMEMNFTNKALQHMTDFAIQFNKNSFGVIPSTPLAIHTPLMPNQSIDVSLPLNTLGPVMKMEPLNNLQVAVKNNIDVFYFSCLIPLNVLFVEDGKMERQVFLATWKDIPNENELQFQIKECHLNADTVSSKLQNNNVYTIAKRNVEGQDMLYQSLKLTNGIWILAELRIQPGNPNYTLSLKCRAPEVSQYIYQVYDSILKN
Chain of Beta-2 adrenergic receptor (Homo sapiens) (P07550 whole entry, looked up): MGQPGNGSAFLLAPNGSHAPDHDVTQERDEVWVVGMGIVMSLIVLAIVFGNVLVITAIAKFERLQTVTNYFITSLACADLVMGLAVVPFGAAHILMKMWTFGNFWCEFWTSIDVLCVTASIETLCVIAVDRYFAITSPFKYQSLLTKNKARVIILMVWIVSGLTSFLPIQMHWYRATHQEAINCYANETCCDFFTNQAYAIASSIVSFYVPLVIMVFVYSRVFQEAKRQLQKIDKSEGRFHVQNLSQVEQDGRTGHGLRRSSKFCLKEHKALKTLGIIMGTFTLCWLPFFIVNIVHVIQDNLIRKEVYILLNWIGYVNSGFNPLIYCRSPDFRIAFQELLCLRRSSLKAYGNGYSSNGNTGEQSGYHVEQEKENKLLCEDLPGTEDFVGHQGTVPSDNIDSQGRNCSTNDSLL

Turning to `CC(C)N1C(=O)/C(=C\c2nc3ccccc3c(=O)[nH]2)c2ccccc21`, in assay [1], the percent of DMSO control GFP was 103% (inactive). The GFP response vs DMSO was 106% (inactive) in assay [2] and 128% (inactive) in assay [4]. Further, the percent response of DMSO control in [3] is 103% (inactive). For the same compound, the GFP response, % of DMSO in assay [5] was 93.8% (inactive). In assay [6], this compound registered a double positive events of 60.8%. The vesicle binding response in [6] was 157% (inactive). In addition, the inhibition (usually the change of the read-out against control, counted positive when it falls) in assay [7] was -7.25% (inactive); in [11], -10.5% (inactive); in [15], 6% (inactive). Besides, in [8], the superoxide response (% of plate) was 125% (inactive). In addition, the aptamer binding inhibition in assay [9] is 6% (inactive). In addition, the response was 32.8% (inactive) in assay [10] and -1.63% (inactive) in assay [12]. Also, the binding (% of control) in assay [13] was 101% (inactive). Moreover, the efflux inhibition (fraction of control) in [14] was -0.1 (inactive). Moreover, in [16], the differentiation response is -21.6% (inactive).
With `CC(C)CCc1noc(CN2CCC(CCN3CCCC3=O)CC2)n1`, the percent of DMSO control GFP in assay [1] is 98.3% (inactive). The GFP response vs DMSO in [2] is 101% (inactive); in assay [4], 99.1% (inactive). The percent response of DMSO control in [3] was 105% (inactive). For the same compound, the GFP response, % of DMSO in assay [5] was 102% (inactive). The double positive events in assay [6] stood at 62.1%. The vesicle binding response in assay [6] was 188% (inactive). Besides, the results for the inhibition in assay [7], in assay [11] and in [15] were 23% (inactive), 32.4% (inactive) and -3% (inactive), respectively. For the same compound, the superoxide response (% of plate) in assay [8] was 97.3% (inactive). Besides, in [9], the aptamer binding inhibition is -3% (inactive). Besides, the results for the response in assay [10] and in [12] were -4.37% (inactive) and -4.25% (inactive), respectively. Also, in assay [13], the binding (% of control) is 95.1% (inactive). Besides, the efflux inhibition (fraction of control) in assay [14] was -0.39 (inactive). Besides, the differentiation response in assay [16] is -13.3% (inactive).
For the compound `CCOc1ccc(C(=O)N2CCCC2C(=O)O)cc1` (stereo not given), the percent of DMSO control GFP in [1] is 97.9% (inactive). Further, the GFP response vs DMSO is 101% (inactive) in [2] and 103% (inactive) in assay [4]. Moreover, the percent response of DMSO control in [3] is 100% (inactive). Also, in assay [5], the GFP response, % of DMSO is 102% (inactive). In assay [6], this compound gave a double positive events of 62.9%. In [6], the vesicle binding response was 163% (inactive). For the same compound, the inhibition is 13.4% (inactive) in [7], 1.45% (inactive) in assay [11] and 6% (inactive) in assay [15]. Besides, the superoxide response (% of plate) in assay [8] was 107% (inactive). The aptamer binding inhibition in [9] was 6% (inactive). Also, the response in [10] was -15.7% (inactive); in assay [12] it was 6.32% (inactive). Also, the binding (% of control) in [13] was 101% (inactive). For the same compound, in assay [14], the efflux inhibition (fraction of control) was -0.04 (inactive). In addition, the differentiation response in assay [16] is -1.05% (inactive).
For the compound `Cc1ccc(C(=O)COC(=O)c2cccc(N3C(=O)c4c(C)nc5ccccc5c4C3=O)c2)cc1C`, in assay [1], the percent of DMSO control GFP is 99.5% (inactive). Besides, the GFP response vs DMSO in assay [2] was 102% (inactive); in [4], 110% (inactive). Also, the percent response of DMSO control in assay [3] was 97% (inactive). Moreover, the GFP response, % of DMSO in assay [5] is 113% (inactive). The compound also came in with a double positive events in assay [6] of 61.9%. In addition, the vesicle binding response in assay [6] was 170% (inactive). The inhibition in assay [7] was -8.78% (inactive); in [11], -6.3% (inactive); in [15], 2% (inactive). Moreover, the superoxide response (% of plate) in assay [8] is 107% (inactive). Also, the aptamer binding inhibition in assay [9] was 1% (inactive). The values for the response in assay [10] and in assay [12] were -22.6% (inactive) and -3.74% (inactive), respectively. Also, in assay [13], the binding (% of control) is 98.8% (inactive). The efflux inhibition (fraction of control) in assay [14] is 0.25 (inactive). Besides, the differentiation response in assay [16] was -13.9% (inactive).
In the case of `Cc1ccc(N(CC2=NCCN2)c2cccc(O)c2)cc1`, the percent of DMSO control GFP in [1] was 107% (inactive) and 88.9% (inactive) and 106% (inactive). The GFP response vs DMSO was 107% (inactive) and 126% (inactive) and 96.9% (inactive) in assay [2]; 105% (inactive) and 80.3% (inactive) and 113% (inactive) in assay [4]. Besides, the percent response of DMSO control in [3] is 112% (inactive) and 107% (inactive) and 114% (inactive). In [5], the GFP response, % of DMSO was 105% (inactive) and 95.6% (inactive) and 106% (inactive). Besides, in assay [6], the double positive events is 48.5% and 66.6% and 52.4%. Moreover, in assay [6], the vesicle binding response was 164% (inactive) and 159% (inactive) and 183% (inactive). Also, the inhibition in assay [7] was -12.4% (inactive) and 6.46% (inactive) and 1.62% (inactive); in [11], -1.88% (inactive) and 0.96% (inactive) and -11.2% (inactive); in assay [15] it was 9% (inactive) and 4% (inactive) and 7% (inactive). Moreover, the superoxide response (% of plate) in assay [8] was 94.9% (inactive) and 91.2% (inactive) and 102% (inactive). Further, the aptamer binding inhibition in [9] was -2% (inactive) and 0% (inactive) and -7% (inactive). For the same compound, the response is -2.19% (inactive) in assay [10]; 1.2% (inactive) and -3.77% (inactive) and 0.74% (inactive) in assay [12]. Moreover, the binding (% of control) in [13] is 98.2% (inactive) and 102% (inactive) and 97.7% (inactive). The efflux inhibition (fraction of control) in [14] was -0.05 (inactive) and 0.23 (inactive) and -0.24 (inactive). In addition, in assay [16], the differentiation response is -34.1% (inactive) and 3.28% (inactive) and -18% (inactive).
